Compounds with a hit are over-represented: about 3.1% of the library has one in this group of screens.
p53null 39C kill = selectivity test: cytotoxicity in p53 null cells, nonpermissive temperature; H1299 p53-null (neo) cells, 39C, ATPlite viability, 24 h; Potency, µM (top dose mostly 46.1 µM), actives largely listed as cytotoxic; 55,000 tested, 0.97% active; AID 904; also: nearly all actives have a fitted effect of over 50% in size
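Concentration-response (up to 46 uM) was run for 24 h at the nonpermissive 39C on H1299-p53A138V or H1299-neo cells. ATP content was measured with ATPlite luminescence. AC50 values were Hill-modeled after normalizing between DMSO and 100 uM tamoxifen killing.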
pS6 MEF inh = mTORC1 pathway inhibition measured by phospho-rpS6; Potency, µM (highest dose often 38.3 µM), usual class: inhibitors; 44,000 tested, 0.78% active; Tsc2-/- p53-/- MEF, phospho-rpS6 immunofluorescence/PI, 24 h; also: nearly all actives have a fitted effect of over 50% in size
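Tsc2-/-, p53-/- mouse embryonic fibroblasts (empty-vector line) exposed to compound 24 hrs at 37 C, fixed, immunostained for phospho-rpS6 and counterstained with propidium iodide. Acumen laser scanning gives % positive cells from Alexa 488/PI ratio, thresholded using 7.5 nM rapamycin; PI count gives viability.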
SKOV3 invasion = inhibitors of ovarian cancer cell adhesion and invasion in omental model; SKOV3ip1-GFP adhesion/invasion on 3D omental model, fluorescence; AID 1963576; Potency, µM (series often up to 45.8 µM), most hits filed as inhibitors; 46,000 tested, 0.1% active; also: nearly all actives have a fitted effect of over 65% in size
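Adhesion/invasion was scored as fixed GFP-labeled SKOV3ip1 cell counts (488/509 nm), normalized to DMSO and tomatine controls. Cancer cells in serum-free medium, with four compound doses (0.36-46 umol/L), sat 2 hr at RT then 16 hr at 37 C on a 48 hr fibroblast/mesothelial/ECM culture.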
S16 viability = cytotoxicity in S16 Pmp22-F2sN Schwann cells. S16 Pmp22-F2sN Schwann cells viability, CellTiter-Glo, 24 h. AID 1508642. Potency, µM (top dose mostly 57.5 µM), usual class: cytotoxic. 43,000 tested, 0.48% active; also: nearly all actives have a fitted effect of over 65% in size
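CellTiter-Glo counter-screen, qHTS, 1536-well. Cells: S16(c9) Pmp22-F2sN, 500-1,000/well in DMEM + 10% FBS. Cpd 23 nL pin transfer, 24 h, 37C/5% CO2. Read: luminescence, CCD imager.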
p53null 32C tox = selectivity test: cytotoxicity in p53 null cells, permissive temperature | H1299-neo p53 null cells, ATP luminescence, 24 h, 32C | AID 903 | 55,000 tested, 0.62% active | Potency, µM (titrated, usually from 46.1 µM), actives largely listed as cytotoxic; also: nearly all actives have a fitted effect of over 55% in size
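H1299-neo (p53-null) cells, 600/well, were pre-incubated overnight at 37C, then exposed to compounds at up to 46 uM for 24 hr at 32C. Viability was measured as ATP content by luminescence, and AC50 values came from Hill fits.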
PMP22 txn prim = modulators of PMP22 gene transcription in S16 Schwann cells | Potency, µM (doses to about 57.5 µM), usual class: inhibitors | S16 Pmp22-F2sN Schwann cells (luciferase reporters placed in the Pmp22 gene), FLuc/NLuc coincidence luminescence, 24 h | 43,000 tested, 2% active; active = clear falling dose curves in both reporters; inconclusive = both reporters move, but less clearly or upward; inactive = either reporter flat; the % is the NLuc reporter signal
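Schwann cells carrying the coincidence reporter were exposed to library compounds for 24 h at 37C, then lysed and read for FLuc and, after quenching, NLuc luminescence on a CCD imager.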
Hits are given with their value; – = inactive; ? = inconclusive; · = not tested or not shown; [ ] = remark or other dose. Unless noted, calls follow the shape of the dose curve; as a rule, active = well fitted curve in the direction sought with a large enough effect; inconclusive = small, poorly fitted or top-dose-only effect, or another doubt; inactive = no such curve, though single readings can be large; an effect the other way counts as inactive or inconclusive.

SMILES	p53null 39C kill	pS6 MEF inh	SKOV3 invasion	S16 viability	p53null 32C tox	PMP22 txn prim
COc1ccccc1C1C=C(c2ccc(Cl)cc2)Nc2nc(-c3ccc(Cl)cc3)nn21 (stereo unspecified)	–	12µM	–	–	–	?
C[C@]12CC[C@H](O)CC1=CCC1C2CC[C@]2(C)C(n3cnc4ccccc43)=CCC12 (stereo partly specified)	·	·	–	·	·	·
CCc1cccc(C)c1NC(=O)Cn1nc(C)n2cccc2c1=O	13µM	?	–	–	–	–
COc1ccc(-c2noc(-c3cccc(OC)c3OC)n2)cc1	17.8µM	–	–	–	12.6µM	–
CCc1ccccc1NS(=O)(=O)c1ccc(-c2coc(C)n2)cc1	–	–	–	–	7.08µM	–
CC(=O)OC1C(C)OC(Oc2c(-c3ccc(O)cc3)oc3cc(O)cc(O)c3c2=O)C(O)C1OC(C)=O (stereo unspecified)	·	·	–	·	·	·
COC(=O)Cc1c(C)nc2nc(-c3ccc(C)cc3)[nH]n2c1=O	?	–	–	–	10µM	–
CCOc1ccc(CNC(=O)c2ccccc2NC(=O)c2nsc3ccccc23)cc1	13µM	?	–	–	–	?
Cn1cnc(=N)c2[nH]cnc21	·	·	–	·	·	·
CCc1ccccc1NC(=O)C(=O)NCCc1sc(-c2cccc(F)c2)nc1C	–	–	–	–	–	?
CS(=O)(=O)N(CC(=O)NCCc1ccccc1)c1cc(C(F)(F)F)ccc1Cl	–	6.6µM	–	–	–	–
O=C(Cn1cc(S(=O)(=O)Cc2cccc(Cl)c2)c2ccccc21)Nc1ccccc1C(F)(F)F	–	18µM	–	?	–	?
Cc1ccccc1Cn1c(CN2CCC(C(=O)NCCN(C)C)CC2)cc2ccccc21	–	7.36µM	?	?	–	?
Cc1cc(Nc2cccc(C(F)(F)F)c2)nc2ccc(NC(=O)c3cccnc3)cc12	?	?	11.2µM	?	28.2µM	?
Cc1ccc(C)c(N2CCN(C(=O)c3ccc4c(c3)c(C)c(C)n4C)CC2)c1	25µM	–	–	–	–	–
COc1ccc(CSc2nc3ncccc3[nH]2)cc1	11µM	–	–	–	11µM	–
CCOc1ccccc1/C=C/c1onc(C)c1S(=O)(=O)N1CCC(C(=O)N(CC)CC)CC1	–	–	–	?	–	?
O=C(c1ccc(CS(=O)c2ccccc2Cl)o1)N1CCN(c2cccc(Cl)c2)CC1 (stereo unspecified)	?	?	–	–	–	?
CC(C)n1nc(-c2ccc3oc(N)nc3c2)c2c(N)ncnc21	·	·	–	·	·	·
COc1ccc(-c2nc(CN3CCC(C(=O)NCCCN4CCN(c5ccccc5F)CC4)CC3)c(C)o2)cc1OC	–	15µM	7.1µM	?	–	?
COc1ccc2c(c1)Cc1sc(NC(=O)c3cccc(Cl)c3)nc1-2	–	–	–	?	16µM	–
COc1ccc(CC(=O)Nc2sc3c(c2C(=O)Nc2ccc(C)cc2)CCCCC3)cc1	–	–	–	–	–	?
CNC(=O)c1ccc(-c2cnc3ncc(Cc4ccc5ncccc5c4)n3n2)cc1F	·	·	–	·	·	·
Cc1cccc(C(=O)Nc2ccc3nc(SCCOc4ccccc4)sc3c2)c1	–	–	–	–	–	?
COCCCNC(=O)c1c(NC(=O)c2nc(S(C)(=O)=O)ncc2Cl)sc2c1CCCC2	–	–	–	3.5µM	–	2µM
SMILES	p53null 39C kill	pS6 MEF inh	SKOV3 invasion	S16 viability	p53null 32C tox	PMP22 txn prim
CCOc1ccc(-c2nonc2NC(=O)c2oc3ccc(Br)cc3c2C)cc1	?	–	–	–	13µM	?
CC[C@@H]([C@H](C)O)n1ncn(-c2ccc(N3CCN(c4ccc(OCC5CO[C@@](Cn6cncn6)(c6ccc(F)cc6F)C5)cc4)CC3)cc2)c1=O (stereo partly specified)	·	·	–	·	·	·
CC(C)c1ccc(OC(=O)c2cc(-c3ccc4c(c3)OCCO4)on2)cc1	31.6µM	–	–	–	12.6µM	–
Cc1ccc2c(CN3CCN(c4ccc(Cl)cc4)CC3)cc(=O)oc2c1	–	–	–	–	–	?
Cc1cccc(-n2cnc3cc(C(=O)NC4CCCCCC4)ccc32)c1	–	9.27µM	–	?	–	?
CC(C)(C)c1ccc(C(=O)Nc2onc3c2CCCC3)cc1	?	–	–	?	15.8µM	–
O=S(=O)(c1ccc(-c2csc(=Nc3ccc(F)cc3)n2CCCCCCO)cc1)N1CCCC1	?	?	–	18µM	–[9.22 µM]	8.8µM
Cc1ccc(CNC(=O)c2cccc(Nc3nc4ccccc4n4nnnc34)c2)cc1	–	–	–	8.9µM	–	11µM
Cc1nc(Nc2n[nH]c3c2CN(C(=O)N[C@H](CN(C)C)c2ccccc2)C3(C)C)c2sccc2n1	·	·	–	·	·	·
Cc1ccc(CSc2nc3cccnc3n2Cc2ccc(C(=O)NC3CCCCC3)cc2)cc1	11.2µM	–	?	–	12.6µM	?
COc1ccc(-n2ncc3c(NC(C)(C)CO)ncnc32)cc1	?	–	–	–	12.6µM	–
CCCN(CCC)CC(O)Cn1cc(/C=C/C(=O)c2ccc(OCC)cc2)c2ccccc21 (stereo unspecified)	20µM	?	–	?	?	?
CCN(CC)c1ccc(NS(=O)(=O)c2ccc(-c3cnc(C4CC4)o3)cc2)c(C)c1	–	–	–	1.8µM	?	?
COc1cc(Oc2ccnc3cc(OC)c(OC)cc23)ccc1NC(=O)NC(C)c1nccs1 (stereo unspecified)	·	·	–	·	·	·
Cc1ccc(O)c(NC(=O)c2cc(-c3ccccc3O)no2)c1	–	?	–	–	–	–
OC[C@H]1O[C@@H](Oc2cc(O)cc(C=Cc3ccc(O)cc3)c2)[C@H](O)[C@@H](O)[C@H]1O	·	·	–	·	·	·
CS(=O)(=O)c1ccc(Sc2nc3ccccc3s2)c([N+](=O)[O-])c1	·	·	·	·	12.6µM	·
CCN(CC)C(=O)Cn1c(=O)n(CCCCCC(=O)NCc2ccccc2)c(=O)c2sccc21	–	–	–	–	–	–
CCOc1ccccc1NC(=O)Cn1c(=O)n(CC(=O)NCc2ccccc2Cl)c(=O)c2sccc21	?	–	–	28µM	–	?
Cc1ccc(-c2cc(C(=O)NCCc3ccccc3)c3ccccc3n2)cc1C	–	–	–	–	–	–
COc1cc([C@@H]2c3cc4c(cc3[C@@H](O[C@@H]3O[C@@H]5CO[C@@H](C)O[C@@H]5[C@H](O)[C@@H]3O)[C@H]3COC(=O)[C@H]23)OCO4)cc(OC)c1O	·	·	–	·	·	·
Cc1ccccc1NC(=O)c1ccc(Cl)c(S(=O)(=O)N2CCCCCC2)c1	?	–	–	?	–	–
COc1ccc(C(=O)Nc2ccc3c(c2)OCCO3)cc1	11.2µM	·	·	·	11.2µM	·
Cc1cc(NC(=O)c2ccco2)cc(-c2nc3cc(Cl)ccc3o2)c1O	?	12µM	–	–	?	?
CCCCCCCCCCCCCCCC(=O)O[C@H]1[C@@H](O)[C@@H](O)[C@@H]([C@H](NC(=O)[C@@H]2C[C@@H](CCC)CN2C)[C@H](C)Cl)O[C@@H]1SC	·	·	–	·	·	·

Screens as filed in PubChem.
